# Bioassay records from PubChem.
# Eya2 phos inh – qHTS Assay for Inhibitors of the Phosphatase Activity of Eya2. Protein phosphatase EYA2 (Homo sapiens), O00167. recombinant Eya2, OMFP fluorescence dephosphorylation (OMFP is methylfluorescein phosphate). Potency, µM (series often up to 76.9 µM), inactives show at the top dose activity, negative = inhibition, most hits filed as inhibitors. actives 0.006% (n = 330,000)
# Target sequence (O00167 whole entry, looked up): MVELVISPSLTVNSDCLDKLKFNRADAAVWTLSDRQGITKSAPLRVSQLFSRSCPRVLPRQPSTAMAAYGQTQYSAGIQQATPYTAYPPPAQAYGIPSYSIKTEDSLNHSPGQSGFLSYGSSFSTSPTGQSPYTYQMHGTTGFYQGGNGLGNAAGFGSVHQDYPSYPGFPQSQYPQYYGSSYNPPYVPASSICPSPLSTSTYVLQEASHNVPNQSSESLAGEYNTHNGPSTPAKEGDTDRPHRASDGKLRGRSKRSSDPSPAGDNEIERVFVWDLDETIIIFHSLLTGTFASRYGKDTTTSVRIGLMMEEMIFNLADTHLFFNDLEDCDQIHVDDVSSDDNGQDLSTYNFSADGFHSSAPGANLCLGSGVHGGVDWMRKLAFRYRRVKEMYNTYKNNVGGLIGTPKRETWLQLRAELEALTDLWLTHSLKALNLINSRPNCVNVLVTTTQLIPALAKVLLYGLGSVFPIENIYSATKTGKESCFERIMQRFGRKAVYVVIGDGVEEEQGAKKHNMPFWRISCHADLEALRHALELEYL
#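 Eya2 (0.2 uM) preincubated 10 min at ambient with compound, then OMFP substrate added at 50 uM; 10 min reaction in 50 mM HEPES pH 7.5, 50 mM NaCl, 5 uM MgCl2, 0.05% BSA, 1 mM DTT. Fluorescence read at Ex 485/Em 525 nm.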
# TrxR1 substrate – qHTS Assay for Substrates of Mammalian Selenoprotein Thioredoxin Reductase 1 (TrxR1): qHTS | Thioredoxin reductase 1, cytoplasmic (Rattus norvegicus), O89049 | purified TrxR1 substrate turnover, NADPH consumption readout | Potency, µM (titrated, usually from 114 µM), without a hit: top-dose activity change, negative = substrate turnover | actives 0.01% (n = 390,000) | AID 588456, 2011; also: nearly all actives have a fitted effect of over 50% in size
#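 Rat TrxR1, dispensed at 90 nM, was prereduced with 400 uM NADPH (final) for 5 min at ~22 deg C, then incubated with compound 15 min before 400 uM selenite. A first-read NADPH fluorescence drop versus no-compound background flagged substrates.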
# rTrxR1 inhibitor – qHTS Assay for Inhibitors of Mammalian Selenoprotein Thioredoxin Reductase 1 (TrxR1): qHTS; actives 1% (n = 390,000); Thioredoxin reductase 1, cytoplasmic (Rattus norvegicus), O89049; recombinant rTrxR1, NADPH fluorescence consumption, selenite substrate; Potency, µM (highest dose often 114 µM), inactives show at the highest dose activity change, negative = inhibition, hits mostly inhibitors; also: nearly all actives have a fitted effect of over 65% in size
#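 Rat TrxR1 (90 nM in the dispensed reagent) was pre-reduced with 400 uM NADPH for 5 min at room temperature, then incubated with compound for 15 min. After 400 uM selenite was added, NADPH fluorescence (Ex 340/Em 450 nm) was followed for 8 min.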
# IDH1 R132H inh – qHTS for Inhibitors of mutant isocitrate dehydrogenase 1 (IDH1): qHTS. Potency, µM (titrated, usually from 76.6 µM), without a hit: at the top dose activity change, negative = inhibition, most hits filed as inhibitors. actives 0.093% (n = 390,000). IDH1-R132H enzyme, NADPH consumption, diaphorase/resazurin fluorescence. AID 602179, 2012. Isocitrate dehydrogenase [NADP] cytoplasmic (Homo sapiens), O75874; also: nearly all actives have a fitted effect of over 65% in size
#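 IDH1-R132H (0.5 ug/mL) preincubated 30 min with compound, then NADPH (0.016 mM) and alpha-KG (2 mM) added; 80 min at RT, pH 7.5. Remaining NADPH coupled via diaphorase/resazurin to fluorescence (540/590 nm); concentration-response curves normalized to no-enzyme control.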
# RGS4 inhibitor – Inhibitors of Regulator of G Protein Signaling (RGS) 4: qHTS; AID 504845, 2011; Potency, µM (highest dose often 114 µM), for inactives: at the top dose activity change, negative = inhibition, actives largely listed as inhibitors; Regulator of G-protein signaling 4 (Homo sapiens), P49798; Transcreener GDP fluorescence polarization, RGS4-accelerated GTP hydrolysis; actives 0.039% (n = 390,000); also: nearly all actives have a fitted effect of over 75% in size
#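 MLSMR compounds (23 nl, pin-transferred) preincubated 10 min at room temperature with a 500nM (2x) first reagent, then RGS4 at 900nM (2x) plus Transcreener GDP mix added; fluorescence polarization (620/688 nm) read before and after 90 min at 30 °C.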
# Active calls of the source: *; ? = inconclusive; nt = not tested or not shown; ! = not confirmed by another sample; [ ] = another dose, or the depositor's remark. In the library only some 1.1% were active in any assay of this set; here they are far more common. Calls follow the shape of the dose curve; as a rule, active = well fitted curve in the direction sought with a large enough effect; inconclusive = small, poorly fitted or top-dose-only effect, or another doubt; inactive = no such curve, though single readings can be large; an effect the other way counts as inactive or inconclusive. % is scaled to controls: 0 for no effect and ±100 for the full control effect; potency is read from the fitted curve at half-maximal effect.
SMILES,Eya2 phos inh,TrxR1 substrate,rTrxR1 inhibitor,IDH1 R132H inh,RGS4 inhibitor
O=C(/C=C/c1ccccc1)c1ccc2c(c1)OCCCCO2,?,-2%,-7%,0%,-17%
O=C(Nc1ccc(Cl)c([N+](=O)[O-])c1)c1ccc(NCCCN2CCOCC2)c([N+](=O)[O-])c1,-12%,-13%,-24%,-6%,11%
O=C(c1ccccc1F)N1c2nc(-c3ccco3)nn2C2(CCCCC2)[C@@H]2CCCC[C@@H]21,nt,-3%,25µM*,-22%,-38%
O=C(/C=C/c1ccco1)Nc1ccc2nn(-c3ccccc3)nc2c1,-3%,-5%,56µM*,10%,-53%
COCCn1nnnc1C(c1cc2cc(C)ccc2[nH]c1=O)N1CCCCCC1 (stereo unspecified),6%,6%,4.5µM*,-1%,-34%
O=C(/C=C/c1ccccc1[N+](=O)[O-])Nc1ccccc1,-24%,-1%,21%,1%,6%
Cc1cc(C)c(S(=O)(=O)N/N=C/c2ccc([N+](=O)[O-])o2)c(C)c1,15%,-4%,13µM*,14%,-23%
Cc1ccc(Nc2c(-c3ccco3)nc3nc(C)cc(C)n23)cc1,4%,-25%[57.1 µM],?,8%,-44%
CCS(=O)(=O)c1ncc(Cl)c(C(=O)Nc2ccc(S(=O)(=O)N3CCCC(C)C3)cc2)n1 (stereo unspecified),-3%,-2%,2.5µM*,-6%,?
CCOC(=O)c1ccc(-n2c(C)ccc2C)cc1,-11%,-17%,-27%,5%,-25%
Cc1nnnn1/C(=C\c1ccccc1)C(=O)OCC(=O)NC(C)(C)C,1%,-3%,50µM*,2%,-42%
CN1CCN(C(=O)C2=C[C@H](C3CCCCC3)C[C@H](OCc3ccc(CO)cc3)O2)CC1,-5%,8%[57.1 µM],18%[57.1 µM],-2%,24%
Cc1ccc(CS(=O)(=O)c2ncc(Cl)c(C(=O)Nc3nnc(C(C)C)s3)n2)cc1,-3%,4%,32µM*,4%,?
O=C(CSc1ccc(C(F)(F)F)cn1)Nc1ccccc1,17%,-8%[57.1 µM],?,7%,13%
Cc1nc([N+](=O)[O-])c(Br)n1CC(=O)c1cccc([N+](=O)[O-])c1,-5%,-3%[57.1 µM],7.1µM*,1%,-11%
CSC(SC)=C(C#N)C(=O)c1ccccc1,-7%,4%[57.1 µM],18µM*,0%,-38%
CC(=O)Nc1cccc(C(=O)/C=C/c2ccco2)c1,-6%,-13%,?,0%,-23%
CCOC(=O)c1cccc(NC(=O)c2cc(S(=O)(=O)N3CCCCCC3)cn2C)c1,nt,-4%[57.1 µM],9%[57.1 µM],-1%,-8%
CCCCN1C(=O)CC(Sc2ccccc2C(=O)O)C1=O (stereo unspecified),-6%,-3%,16µM*,6%,24%
Cc1ccc(Cn2ncc3c(N4CCN(CCc5ccccc5)CC4)ncnc32)cc1,4%,7%[57.1 µM],1%[57.1 µM],-3%,20%
N#CC(C#N)=C1C=CC=CN1/C(=C\c1ccco1)C(=O)c1ccc(Cl)cc1,-5%,-10%,0.5µM*,-8%,-37%
CCOC(=O)C1CCN(C(=O)Nc2ccc3nc(-c4ccco4)c(-c4ccco4)nc3c2)CC1,13%,31%,3.2µM*,1%,?
COc1cc(C(=O)N[C@@H](C)C(=O)N2CCC3(CC2)NCCc2[nH]cnc23)cc(OC)c1OC,10%,12%,26%,-2%,16%[11.4 µM]
COc1ccccc1CCC(=O)OCC(=O)N1c2ccccc2NC(=O)C1(C)C,0%,1%,9%,-18%,11%
Cc1ccccc1CS(=O)(=O)Cc1ccc(C(=O)NCc2ccco2)o1,4%,-5%,79µM*,-2%,-7%
C/C=C1\COC(C(=O)NCCN2CCOCC2)(C(F)(F)F)C=C1C=C(C)C (stereo unspecified),nt,1%,10µM*,nt,29%
COc1ccc2c(c1)CCCC21NC(=O)N(CC(=O)NCc2cccs2)C1=O (stereo unspecified),-3%,15%,29%,10%,23%
COCCn1c(CCC(=O)O)ccc1-c1cccs1,1%,20%,?,-1%,-12%
